TDP1 cell noCPT: qHTS for Inhibitors of human tyrosyl-DNA phosphodiesterase 1 (TDP1): qHTS in cells in absence of CPT. DT40 Tdp1-/- hTDP1 cells, no CPT, ATP luminescence, 48 h. Potency, µM (highest dose often 46.2 µM), for inactives: at the top dose activity change, negative = growth inhibition, actives largely listed as inhibitors. hit rate 15% among 420,000; also: % is scaled to controls: 0 for no effect and ±100 for the full control effect; nearly all actives have a fitted effect of over 55% in size
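Stably hTDP1-transfected Tdp1-null chicken DT40 cells were treated with library compounds minus camptothecin and grown for at least 48 hr at 37 °C, after which cellular ATP was quantified by luminescence.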
TGFb SMAD3 inh: blocks TGF-b signaling | HepG2 CAGA-GFP TGF-b/SMAD3 reporter, GFP fluorescence, 18 h; TGF-beta stimulated, 500 pg/mL final | Potency, µM (top dose mostly 46.1 µM), inactives show at the top dose activity, negative = inhibition, usual class: inhibitors | hit rate 1.2% among 410,000; also: % is scaled to controls: 0 for no effect and ±100 for the full control effect; nearly all actives have a fitted effect of over 65% in size
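Using HEPG2 CAGA-GFP reporter cells at 1000 cells/well, we pinned test compounds, stimulated with recombinant TGF-beta (500 pg/mL final) and measured total well GFP after 18 h.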
S2 tox: reduces viability in counter-screen for ATXN expression inhibitors; S2 cells (HEK-293 line with an ATXN2-luciferase reporter) viability, CellTiter-Fluor protease fluorescence, 24 h; Potency, µM (titrated, usually from 56.7 µM), actives largely listed as cytotoxic; hit rate 0.49% among 400,000; AID 651635; also: nearly all actives have a fitted effect of over 40% in size
HepG2 viability: counter-screen for TGF-b inhibitors: cytotoxicity in HepG2 cells. HepG2 CAGA-GFP viability, ATP luminescence, 18 h. hit rate 0.76% among 410,000. Potency, µM (highest dose often 46.1 µM), for inactives: at the top dose activity change, negative = cytotoxicity, most hits filed as cytotoxic
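HepG2 CAGA-GFP cells (1000/well, DMEM with 1% FBS) received compound, then TGF-beta at 500 pg/mL final, and were incubated 18 hours at 37 degrees C. Viability was read by CellTiter-Glo luminescence. Media-only wells were set as complete cell-killing and DMSO as no toxicity.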
DT40 TDP1 CPT: growth inhibition of DT40 Tdp1-/-;hTDP1 cells with camptothecin (screen for TDP1 inhibitors); Potency, µM (doses to about 46.2 µM), for inactives: top-dose activity change, negative = growth inhibition, actives largely listed as inhibitors; AID 686979; chicken DT40 Tdp1-/-;hTDP1 cells + 20 nM CPT, ATP luminescence, 48 h; hit rate 12% among 420,000; also: % is scaled to controls: 0 for no effect and ±100 for the full control effect; nearly all actives have a fitted effect of over 55% in size
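Chicken DT40 Tdp1-/- cells complemented with human TDP1, 400 cells/well, exposed to compounds plus 20 nM camptothecin for at least 48 h at 37 C; viability read as ATP content by CellTiter-Glo luminescence.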
ATXN2 expr inh: ATXN2 expression inhibition; HEK-293 ATXN2-luciferase reporter, luminescence, 24 h; Potency, µM (doses to about 57 µM), for the others: top-dose activity change, negative = inhibition, most hits filed as inhibitors; hit rate 0.72% among 360,000; also: % is scaled to controls: 0 for no effect and ±100 for the full control effect; nearly all actives have a fitted effect of over 55% in size
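qHTS (up to 57 uM final) was run with 24 h compound exposure of reporter cells at 37 °C. Each well was multiplexed: SteadyGlo luminescence measured ATXN2-luciferase expression after a fluorogenic Gly-Phe-AFC viability readout (25 uM final).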
The depositor's hits bear a star. A selection: hits, their analogues and other compounds. The true share with any hit is near 17%. Calls follow the shape of the dose curve; as a rule, active = well fitted curve in the direction sought with a large enough effect; inconclusive = small, poorly fitted or top-dose-only effect, or another doubt; inactive = no such curve, though single readings can be large; an effect the other way counts as inactive or inconclusive. Potency is read from the fitted curve at half-maximal effect.

`CC(CC(=O)N1CCc2ccccc21)S(=O)(=O)c1ccc2c(c1)NC(=O)CO2` (centres undefined) gave TDP1 cell noCPT -12%, TGFb SMAD3 inh 0%, S2 tox inactive, HepG2 viability 1%, DT40 TDP1 CPT -21% and ATXN2 expr inh 8%.
Screening CC(C)COC(=O)NCCCOC(=O)Nc1ccccc1 returned TDP1 cell noCPT inconclusive, TGFb SMAD3 inh 0%, S2 tox inactive, HepG2 viability 0%, DT40 TDP1 CPT inconclusive and ATXN2 expr inh 6%.
`CN(C)c1ccc(NC(=O)CSC2=Nc3ccccc3C3=NC(CC(=O)NCc4ccc5c(c4)OCO5)C(=O)N23)cc1` (centres undefined) gave TDP1 cell noCPT inconclusive, TGFb SMAD3 inh inconclusive, S2 tox inconclusive, HepG2 viability -19%, DT40 TDP1 CPT inconclusive and ATXN2 expr inh 27%.
Screening O=C(O)Cn1cnc2c(OCc3ccccc3)ncnc21 returned TDP1 cell noCPT -8%, TGFb SMAD3 inh -6%, S2 tox inactive, HepG2 viability 1%, DT40 TDP1 CPT 2% and ATXN2 expr inh 6%.
Screening COc1ccc(NC(=O)C2CC23CCN(Cc2cccc4ncccc24)CC3)cc1Cl (centres undefined) returned TDP1 cell noCPT inconclusive, S2 tox inactive and DT40 TDP1 CPT -29%.
For CCOc1ccc(CCNC(=O)C2CCN(Cc3nc(-c4ccccc4C)oc3C)CC2)cc1OCC the results were TDP1 cell noCPT -13%, TGFb SMAD3 inh 1%, S2 tox inactive, HepG2 viability -17%, DT40 TDP1 CPT -29% and ATXN2 expr inh 9%.
For CCOC(=O)N1CCN(C(=O)c2ccc3oc(CCCc4ccccc4)nc3c2)CC1 the results were TDP1 cell noCPT inconclusive, TGFb SMAD3 inh -17%, S2 tox inactive, HepG2 viability -16%, DT40 TDP1 CPT inconclusive and ATXN2 expr inh 37%.
COc1ccc(NC(=O)c2sc3nc(C)nc(N4CCN(c5ccccn5)CC4)c3c2C)cc1Cl was read as TDP1 cell noCPT 21µM*, TGFb SMAD3 inh -3%, S2 tox inactive, HepG2 viability -1%, DT40 TDP1 CPT inconclusive and ATXN2 expr inh -25%.
`CSCC[C@@H](C(=O)NCCCCCCCCCCC(=O)N1CCN(C(=O)OC(C)(C)C)CC1)n1cc(CCO)nn1` gave TDP1 cell noCPT 15µM*, TGFb SMAD3 inh -27%, S2 tox inconclusive, HepG2 viability -7%, DT40 TDP1 CPT 21µM* and ATXN2 expr inh inconclusive.
Screening COc1ccc2sc(N(Cc3cccnc3)C(=O)c3cccs3)nc2c1 returned TDP1 cell noCPT 18µM*, TGFb SMAD3 inh -15%, HepG2 viability 2% and DT40 TDP1 CPT 21µM*.
COc1cc(C(=O)N2CCN(c3cccc(C(F)(F)F)c3)CC2)ccc1OCC(=O)N1CCOCC1 was read as TDP1 cell noCPT 21µM*, TGFb SMAD3 inh -19%, S2 tox inactive, HepG2 viability -6%, DT40 TDP1 CPT 23µM* and ATXN2 expr inh -12%.
For Cc1ccc(CNC(=O)c2ccc3nc(N4CCCCC4)sc3c2)cc1 the results were TDP1 cell noCPT -19%, TGFb SMAD3 inh 3%, S2 tox inactive, HepG2 viability 4%, DT40 TDP1 CPT -25% and ATXN2 expr inh 34%.
`O=C(Nc1ccc(N2CCN(C(=O)c3ccccc3)CC2)cc1)c1ccc2c(c1)OCCO2` gave TDP1 cell noCPT inconclusive, TGFb SMAD3 inh inconclusive, S2 tox inconclusive, HepG2 viability 13%, DT40 TDP1 CPT 21µM* and ATXN2 expr inh inconclusive.
